Compounds without any hit were thinned out: in the full panel of roughly 83,000, 20% have a hit.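 Cells were grown in 96-well plates and exposed to the test compound at a single concentration for 48 hours; results are reported as percent growth, with values below 10 considered active.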 Activity calls are given as the source filed them.
Tested on: MDA-MB-468 breast
Assay: NCI-60 one-dose screen, 48 h (100 = growth as untreated, 0 = no growth, -100 = all killed)
Details: 10 µM unless noted

SMILES | growth
Oc1ccc(CSc2nnc(-c3ccccc3)n2-c2ccccc2)c2cccnc12 | -2.77% (active)
Cc1n[nH]c2ccc(Br)cc2c1=O | 99.9% (inactive)
CCCCCCCCCCCCCCCCNC(=S)N/N=C/c1ccc(OC)cc1 | 108% (inactive)
Nc1c(C(=O)c2ccc(Br)cc2)sc2nc3c(cc12)CCCC3 | 79.1% (inactive)
Cc1nc2ccc(Nc3nc(Cl)nc(N4CCOCC4)n3)cc2n1Cc1ccccc1 | 62.2% (inactive)
CCN(CC)c1ccc(C(=N)c2ccc(N(C)C)cc2)cc1 | 5.37% (active)
OC(c1ccccc1)(c1ccccc1)C(F)(F)F | 113% (inactive)
NS(=O)(=O)c1ccc(Nc2nc(N/N=C/c3ccccn3)nc(Nc3ccccc3)n2)cc1 | -29.7% (active)
CNC(=O)c1c(C)oc2cc(Oc3ncnc4cc(OC)c(OC)cc34)ccc12 | 106% (inactive)
C#C[C@]1(O)CC[C@H]2[C@@H]3CC=C4c5sc(-c6cccc(O)c6)nc5CC[C@]4(C)[C@H]3CC[C@@]21C | 1.79% (active)
S=C(N/N=C/c1cc(Cl)cc(Cl)c1)NC12CC3CC(CC(C3)C1)C2 | 104% (inactive)
CCOc1cc2ncc(C#N)c(Nc3ccc(F)c(Cl)c3)c2cc1NC(=O)/C=C/CN(C)C | -43.9% (active)
CCCCCC(=O)OCc1ccccc1 | 97.3% (inactive)
CCN(CC)c1ccc(/C=C/c2ccc3cc(C)ccc3[n+]2CC)cc1 | -24% (active)
CC/C=C(\C)C(CCC)(CN=O)C(=O)OCC (stereo unspecified) | 113% (inactive)
COc1cc(/C=N/NC(=O)Cn2c(C(C)C)nc3ccccc32)ccc1O | 84.9% (inactive)
